The full list was thinned out, with hits kept by preference.
Pf Dd2 growth – blocks in vitro growth of P. falciparum Dd2; P. falciparum Dd2 growth, SYBR Green, 72 h; Potency, µM (series often up to 28.9 µM), without a hit: top-dose activity, negative = inhibition, usual class: inhibitors; 4.3% of 120,000 active; AID 1347417; active means well fitted inhibition curve with a large enough effect;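 further: plate controls were DMSO vehicle for no effect and reference drug for full effect; nearly all actives have a fitted effect of over 65% in size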
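Infected erythrocytes (Dd2, 0.3% parasitemia, 2.5% hematocrit final) are added to compound in RPMI-1640/Albumax II medium, grown 72 h at 37C in low oxygen, then lysed with saponin/Triton-X containing SYBR Green and read by fluorescence.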
* marks the source's active call; other numbers are inactive results; [ ] = dose if it differs, or a comment. Potency means the concentration at half of the fitted maximal effect.

Screening FC(F)(F)c1cccc(C2=NOC3(CCN(Cc4ccccc4)CC3)C2)c1 returned Pf Dd2 growth -27.8%.
O=C(c1cncc(N2CCCC(CCc3cccc(F)c3)C2)n1)N1CCCCC1 (configuration not stated) was read as Pf Dd2 growth 11.2µM*.
COc1ccc(NC(=O)Cn2cc(S(=O)(=O)N3CCN(c4ccccc4F)CC3)c3ccccc3c2=O)cc1Cl was read as Pf Dd2 growth 12.6µM*.
O=C(Nc1ccc(Cl)cc1)N1Cc2[nH]cnc2C[C@H]1c1nc(-c2ccc(F)c(Cl)c2)no1 was read as Pf Dd2 growth inactive.
`COc1ccc(Nc2ncc3c(n2)CCN(Cc2cc(Br)cs2)C3)c(OC)c1` gave Pf Dd2 growth 45.7%.
Screening COc1cccc(CN2C(=O)c3ccccc3C2C(=O)NCCc2ccc(OC)c(OC)c2)c1 (configuration not stated) returned Pf Dd2 growth -17.4%.
COc1ccc(-c2onc(C)c2C(=O)NCCCOC(C)C)cc1 was read as Pf Dd2 growth -9.0%.
CC(C)c1ccc(CC(=O)N2CCCc3ncc(C(=O)NCC(C)(C)CO)cc32)cc1 was read as Pf Dd2 growth inactive.
Clc1ccc(CNc2ncnc3onc(-c4ccc(Cl)cc4)c23)cc1 was read as Pf Dd2 growth inactive.
`CCN1CCN(C(=O)CCC2CCN(S(=O)(=O)c3ccccc3)CC2)CC1` gave Pf Dd2 growth inactive.
`CCC(C(=O)NCc1ccc(OC)c(OC)c1)n1nc(C)c2c(C)n(-c3ccc(C)cc3)nc2c1=O` (configuration not stated) gave Pf Dd2 growth 2.82µM*.
Screening CCc1ccc(S(=O)(=O)c2cn(C)c3cc(F)c(F)cc3c2=O)cc1 returned Pf Dd2 growth -15.6%.
COc1ccc(CC(=O)Nc2ccc3ncnc(N4CCCC4)c3c2)c(Cl)c1 was read as Pf Dd2 growth -6.6%.
Cc1ccc(OCc2nc(-c3ccc(C(=O)NCCc4ccc(S(N)(=O)=O)cc4)cc3)oc2C)cc1 was read as Pf Dd2 growth 20.8%.
Screening CCOc1ccc(C2c3c(-c4ccc(C)cc4)n[nH]c3C(=O)N2c2ccc(Cl)cc2)cc1 (configuration not stated) returned Pf Dd2 growth 10µM*.
CC(C)(O)CCc1ccc(C(=O)N2CCC(c3cccc(O)c3)CC2)cc1 was read as Pf Dd2 growth -16.3%.
Screening O=C(c1cccs1)N1CC(c2noc(C3CCCN3CC3CC3)n2)C1 (configuration not stated) returned Pf Dd2 growth 3.98µM*.
For c1ccc(Cc2nnc([C@H]3CCN(Cc4ccc5c(c4)OCO5)C3)o2)cc1 the results were Pf Dd2 growth -0.4%[44.1 µM].
`CCc1cccc2c(C(CC(=O)N3CCCCC3)c3cccc(C)c3)c[nH]c12` (configuration not stated) gave Pf Dd2 growth inactive.
`COc1cccc([S+](=O)([O-])N2CCC3(C2)N=C(c2ccccn2)C(=O)N3)c1` (configuration not stated) gave Pf Dd2 growth -3.1%.
CC(C)N1CC2CN(C(=O)c3ccccc3)CC(C1)O2 was read as Pf Dd2 growth 39.2%.
CCN(CCNC(=O)c1cc2c(s1)CN(C1CC1)C2)c1cccc(C)c1 was read as Pf Dd2 growth -26.8%.
Screening O=c1oc2ccc(Cl)cc2cc1-c1cn2c(n1)sc1ccccc12 returned Pf Dd2 growth 94.2%.
For COc1cc(C2c3c(-c4cc(C)ccc4O)n[nH]c3C(=O)N2Cc2cccnc2)cc(OC)c1OC (configuration not stated) the results were Pf Dd2 growth -7.8%.
Screening CSc1ccc(/C=C/c2nc3ccccc3c(=O)n2-c2cccc(Cl)c2C)cc1 returned Pf Dd2 growth inactive.
`O=S(=O)(NCC(c1ccco1)S(=O)(=O)c1cccs1)c1ccccc1` (configuration not stated) gave Pf Dd2 growth 41.1%.
Screening COC1CCC12CCN(C(=O)c1ccccn1)CC2 (configuration not stated) returned Pf Dd2 growth 17.7%.
`OC1(c2csc(CN3CCN(c4ccccn4)CC3)n2)CCN(Cc2ccccc2)CC1` gave Pf Dd2 growth 8.91µM*.
`COc1ccccc1NC(=O)C1CC(=O)N(c2n[nH]c3cccc(F)c23)C1` (configuration not stated) gave Pf Dd2 growth -9.9%.
For Fc1ccc(-c2cc(-c3ccccc3)c3c(n2)-c2ccccc2OC3)cc1 the results were Pf Dd2 growth inactive.
Screening CCOC(=O)c1[nH]c(C)c(CCC(=O)N2CCN(c3ccc(Cl)cc3)CC2)c1C returned Pf Dd2 growth 3.55µM*.
`COc1ccc2c(c1)CN(Cc1ccccc1Cl)CC[C@H]1COC(=O)N21` gave Pf Dd2 growth 11.2µM*.
Cc1ccc(CCNC(=O)C(C)n2nc(C)c3c(C)n(-c4ccc(C)cc4)nc3c2=O)cc1 (configuration not stated) was read as Pf Dd2 growth inactive.
`CC(=O)Nc1ccc(C(=O)N2CCC3(CC2)N=C(c2cccc(Br)c2)NO3)cc1` gave Pf Dd2 growth 11.2µM*.
O=C1COc2ccc(-c3cn[nH]c3)nc2CN1Cc1ccc(C(F)(F)F)cc1 was read as Pf Dd2 growth inactive.
Screening CSc1ccc(CCNC(=O)c2ccc(-n3c(C)cc4c3CCC(C)C4)cc2)cc1 (configuration not stated) returned Pf Dd2 growth 42.4%[5.79 µM].
`COc1ccc(-c2noc(-c3nc(C)no3)n2)cc1OC` gave Pf Dd2 growth 3.7%.
COc1ccc(C)cc1NC(=O)CC(=O)Nc1ccc2nc3n(c(=O)c2c1)CCCCC3 was read as Pf Dd2 growth -12.7%.
For COc1ccc(OC)c(S(=O)(=O)Nc2ccc3[nH]c(=O)[nH]c3c2)c1 the results were Pf Dd2 growth 63.4%.
Screening Cc1cccc(-c2noc([C@@H]3C[C@@H](O)CN3Cc3ccc(Cl)cc3)n2)c1 returned Pf Dd2 growth -20.0%[44.1 µM].
Screening CCOc1ccc(-c2nn(-c3ccccc3)cc2C2NC(=O)NC(C)=C2C(=O)OC(C)C)cc1C (configuration not stated) returned Pf Dd2 growth -6.9%.
Screening O=Cc1cccc(-c2cccc(C(F)(F)F)c2)c1 returned Pf Dd2 growth inactive.
`COc1cc(NC(=O)C2CCN(c3cnc4ccccc4n3)CC2)cc(OC)c1OC` gave Pf Dd2 growth -18.6%.
Screening COc1cc(CN2CC=C(C)CC2)ccc1OCC(O)CN1CCSCC1 (configuration not stated) returned Pf Dd2 growth -13.7%.
`Cc1cccc(N2CCN(C(=O)c3ccc4nc(N5CCC(C)CC5)sc4c3)CC2)c1C` gave Pf Dd2 growth -6.8%.
COc1ccc(Nc2nc(-c3cccc(OC)c3)no2)cc1 was read as Pf Dd2 growth -20.4%.
For O=C(c1ccccn1)N1CCC(N2CC(OCC3CC3)C23CCOCC3)CC1 (configuration not stated) the results were Pf Dd2 growth -8.4%.
CCOc1ccccc1NC(=O)C(NS(=O)(=O)c1cccc2nsnc12)c1ccccc1 (configuration not stated) was read as Pf Dd2 growth -5.6%.
Screening Cc1ccc(CN2CCN(C(=O)c3ccc4c(c3)C(O)CCCCCN4C)CC2)cc1 (configuration not stated) returned Pf Dd2 growth 12.6µM*.
`CSCC(=O)N1CCN(C)C2(CCC(=O)N(CC3CC3)CC2)C1` (configuration not stated) gave Pf Dd2 growth -10.7%.

Source: PubChem (National Center for Advancing Translational Sciences (NCATS))
